High-throughput results deposited in PubChem BioAssay by National Center for Advancing Translational Sciences (NCATS).
BAZ2B block: qHTS Assay for Inhibitors of BAZ2B | Potency, µM (highest dose often 114 µM), most hits filed as inhibitors | AID 504333, 2011 | hit rate 4.4% among 360,000 | AlphaScreen BAZ2B-H3K14Ac peptide displacement | Bromodomain adjacent to zinc finger domain protein 2B (Homo sapiens), Q9UIF8; note: nearly all actives have a fitted effect of over 60% in size
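AlphaScreen displacement: compounds (up to 110uM) incubated 30 min at room temperature with a preformed 50 nM BAZ2B/50 nM biotinylated H3K14Ac peptide complex in PBS pH 7.4 with Tween-20. Donor and acceptor beads at 10 ug/mL final added, 20 min light-protected before reading.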
PI5P4K alpha inh: qHTS for Inhibitors of phosphatidylinositol 5-phosphate 4-kinase (PI5P4K); Phosphatidylinositol 5-phosphate 4-kinase type-2 alpha (Homo sapiens), P48426; PI5P4Kalpha enzyme, ADP-Glo luminescence, 60 min; hits give low values; max response, %; hit rate 1.2% among 330,000; AID 652105, 2013; active = max response of -50% or lower; inconclusive = between -30% and -50%; inactive = -30% or higher; note: value at the top dose of about 77 µM
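Enzyme plus substrate dispensed, test compounds pinned in, then ATP (5 microM final) added. After 60 min at RT, ADP-Glo reagent 1 for 45 min and reagent 2 for 30 min preceded luminescence imaging.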
PLK1 PBD block: qHTS for Inhibitors of PLK1-PDB (polo-like kinase 1 - polo-box domain): Primary Screen | Potency, µM, hits mostly inhibitors | hit rate 2.8% among 360,000 | Plk1 PBD binding of FITC phosphopeptide, fluorescence polarization | AID 720504, 2013; note: series mostly up to about 57 µM; nearly all actives have a fitted effect of over 65% in size
Target sequence (P53350 whole entry, looked up, the tested form may be a part): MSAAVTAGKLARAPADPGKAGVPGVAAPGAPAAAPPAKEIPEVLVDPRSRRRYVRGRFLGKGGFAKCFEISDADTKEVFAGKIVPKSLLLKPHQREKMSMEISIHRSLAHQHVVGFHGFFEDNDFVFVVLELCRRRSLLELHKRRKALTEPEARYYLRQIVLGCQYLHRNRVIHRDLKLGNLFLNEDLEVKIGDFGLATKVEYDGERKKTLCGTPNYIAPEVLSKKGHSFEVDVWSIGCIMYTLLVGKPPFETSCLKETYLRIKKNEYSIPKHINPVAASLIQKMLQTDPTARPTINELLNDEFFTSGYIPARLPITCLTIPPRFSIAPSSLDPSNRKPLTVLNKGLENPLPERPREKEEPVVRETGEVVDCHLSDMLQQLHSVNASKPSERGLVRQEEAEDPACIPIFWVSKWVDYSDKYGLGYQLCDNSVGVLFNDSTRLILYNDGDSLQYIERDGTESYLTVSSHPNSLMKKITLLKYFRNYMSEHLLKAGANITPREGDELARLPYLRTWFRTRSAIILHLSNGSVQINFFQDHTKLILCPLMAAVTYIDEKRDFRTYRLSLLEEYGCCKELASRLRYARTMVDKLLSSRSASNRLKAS
G9a block: qHTS Assay for Inhibitors of Histone Lysine Methyltransferase G9a; G9a H3K9 monomethylation, AlphaScreen, 2 h; Potency, µM (top dose mostly 102 µM), hits mostly inhibitors; hit rate 8.8% among 350,000; note: nearly all actives have a fitted effect of over 75% in size
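G9a (20 nM) preincubated 15 min RT with compounds, then 500 nM biotinylated H3K9 peptide and 20 uM SAM added; 2 h RT reaction. Monomethyl-H3K9 product detected by AlphaScreen with anti-H3K9me1 antibody, streptavidin donor and anti-rabbit IgG acceptor beads.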
JMJD2A Tudor inh: qHTS Assay for Inhibitors of JMJD2A-Tudor Domain | Lysine-specific demethylase 4A (Homo sapiens), O75164 | AlphaScreen JMJD2A-Tudor / H3K4me3 peptide binding | Potency, µM (doses to about 114 µM), usual class: inhibitors | hit rate 4.4% among 390,000 | AID 504339, 2011; note: nearly all actives have a fitted effect of over 50% in size
HP1b binding inh: HTS for Inhibitors of HP1-beta Chromodomain Interactions with Methylated Histone Tails; Chromobox protein homolog 1 (Homo sapiens), P83916; AlphaScreen HP1-beta / biotin-H3K9me3 peptide binding; hit rate 0.56% among 390,000; Potency, µM (top dose mostly 114 µM), actives largely listed as inhibitors; note: nearly all actives have a fitted effect of over 70% in size
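HP1-beta protein (50 nM final) preincubated 30 min at room temperature with biotinylated H3(1-18)K9me3 peptide (50 nM) in PBS pH 7.4, 0.01% Tween-20, then compound added for 30 min. AlphaScreen streptavidin donor/nickel chelate acceptor beads (10 ug/mL final), 30 min dark, luminescence read.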
A number is an active result; 0 = inactive; ? = inconclusive; - = not tested or not shown; [ ] = remark or other dose. Only some compounds are listed: those with a hit (about 12% of all), similar ones and a draw of the others. Unless noted, calls come from the whole dose curve; as a rule, active = well fitted curve in the direction sought with a large enough effect; inconclusive = small, poorly fitted or top-dose-only effect, or another doubt; inactive = no such curve, though single readings can be large; an effect the other way counts as inactive or inconclusive.

SMILES	BAZ2B block	PI5P4K alpha inh	PLK1 PBD block	G9a block	JMJD2A Tudor inh	HP1b binding inh
Cc1ccc(NC(=S)NC(=O)C2CC2)cc1Cl	0	0	0	?	0	0
Cc1cc(Br)ccc1NS(=O)(=O)c1c(C)[nH]c(=O)[nH]c1=O	0	0	0	45µM	0	0
C=CCCCCCCCCC(=O)O	-	-	-	0	-	-
CCN1C(=O)/C(=C\c2cn(-c3ccccc3)nc2-c2cccnc2)SC1=S	0	0	0	0	0	0
Cc1nc2ccc(NC(=O)CCS(=O)(=O)c3ccccc3)cc2s1	0	0	0	0	0	0
CC(C)NC(=O)CN1C(=O)CSc2ccc(S(=O)(=O)N3CCCC3)cc21	0	0	24µM	0	0	0
Cc1cccc(C(=O)NNC(=O)c2c(-c3ccccc3Cl)noc2C)c1O	0	0	0	0	0	0
CC(C)c1ccc(OCC(=O)Nc2cccc(C(=O)Nc3ccccc3C(=O)O)c2)cc1	?	?	?	0	0	0
Cn1c(C(O)C(O)c2ccccc2)nc2ccccc21 (stereo not drawn)	0	0	0	0	0	0
O=C(CCCOc1ccc(Cl)cc1Cl)n1nnc2ccccc21	0	0	8.4µM	0	0	0
CN1CC(=O)N(CC(=O)Nc2ccc(N(C)C)cc2)c2ccccc2C1=O	50.1µM	0	0	14.1µM	0	0
Cc1ccc2cc(C(c3nnnn3Cc3ccccc3)N3CCN(c4ccccc4)CC3)c(=O)[nH]c2c1 (stereo not drawn)	?	-	0	?	?	0
CCOc1ccccc1NC(=O)C1COc2ccccc2O1 (stereo not drawn)	0	0	0	0	0	0
CCCCC(=O)c1ccc(O)cc1	0	-	0	?	0	0
COc1ccc(-n2nc3c(c2NC(=O)COc2cccc(OC)c2)CS(=O)(=O)C3)cc1	?	0	0	17.8µM	?	0
Cc1ccc(C(=O)CCC(=O)OCc2nnc(-c3ccccc3)o2)cc1	0	0	0	0	0	0
CCCC(=O)N1CCN(c2ccc(NC(=O)c3cccs3)cc2)CC1	?	0	23.8µM	0	?	?
CSCCC(NS(=O)(=O)Cc1ccccc1)C(=O)NNc1ccccc1 (stereo not drawn)	-	0	0	-	-	-
Nc1ccc(O)c(-c2nc3ccccc3s2)c1	0	?	0	14µM	0	0
Cc1c(C(=O)NCc2ccccc2C(F)(F)F)sc(=O)n1Cc1ccc2ccccc2c1	-	0	0	-	-	-
Cc1ccccc1-n1c(Cc2cccs2)n[nH]c1=S	0	-	0	?	8.91µM	0
CNC(=S)N(CCc1c(C)[nH]c2ccc(F)cc12)Cc1ccco1	?	0	0	71µM	?	0
NS(=O)(=O)c1ccc(CCNC(=O)c2cccc3ccccc23)cc1	0	0	0	0	0	0
CC(C)(C)Cc1nnc(NC(=O)c2ccc3c(c2)OCO3)s1	0	?	15µM	8.91µM	0	?
Cc1cccc(-n2c(O)c(C=Nc3ccccc3)c3ccccc3c2=O)n1	0	0	24µM	?	11µM	?
SMILES	BAZ2B block	PI5P4K alpha inh	PLK1 PBD block	G9a block	JMJD2A Tudor inh	HP1b binding inh
Cc1ccc(CN(C(=O)c2ccco2)C(C(=O)NC2CCCC2)c2ccc(N3CCOCC3)cc2)cc1 (stereo not drawn)	0	0	0	28µM	0	0
CN1C(=O)Cc2cc(S(=O)(=O)N3CCOCC3)ccc21	0	0	0	40µM	0	0
Cn1c(CSCc2ccccc2Cl)n[nH]c1=S	0	0	0	-	?	0
CN(C)CCCO[C@H]1[C@@H]2OC(C)(C)O[C@@H]2O[C@@H]1[C@H](O)CO	-	-	-	0[21.5 µM]	-	-
COc1ccc(-c2nc(CS(=O)CC(=O)NCCC3=CCCCC3)c(C)o2)cc1 (stereo not drawn)	0	0	0	79µM	0	0
O=C1Nc2ccccc2Oc2cc(Oc3ccccc3)ccc21	44.7µM	-	-	?	50.1µM	?
NC(=O)CSc1nnc(-c2ccc(S(=O)(=O)N3CCCC3)cc2)n1CC1CCCO1 (stereo not drawn)	0	-	0	0	0	0
CCOC(Cn1c(SCc2cc(C(C)=O)ccc2OC)nc2ccccc2c1=O)OCC	0	0	0	0	0	0
COc1ccc(S(=O)(=O)c2c(O)c3ccc(C(=O)Nc4ccc(F)cc4F)cc3[nH]c2=O)cc1	?	0	0	?	0	0
COc1ccc(-c2n[nH]c(=S)n2CC(C)C)cc1	0	0	0	1µM	4µM	0
C[C@H](NC(=O)OCc1ccccc1)C(=O)NNC(=O)[C@H](Cc1ccccc1)NC(=O)OC(C)(C)C	0	0	0	0	0	0
CN(Cc1ccccc1)C(=O)COC(=O)CNS(=O)(=O)c1ccc2ccccc2c1	0	0	0	0	0	0
Cc1ccc(-c2nc(N)sc2C)cc1	?	0	0	50µM	0	0
COc1ccccc1N1CCN(C2CCCN(C(=O)CCN3CCCCO3)C2)CC1 (stereo not drawn)	0	0	0	0	0	0
Cc1cccc(C)c1NC(=O)CN1C(=O)S/C(=C\c2cccn2-c2cccc(C(=O)O)c2)C1=O	79µM	-69	42µM	?	50µM	0
Cc1ccc(C2C(C#N)=C(N)SC(N)=C2C#N)c(C)c1	0	-63	0	?	89µM	0
COc1cc(NC(=O)c2ccccn2)cc(OC)c1OC	0	?	6.7µM	0	?	?
O=S(=O)(c1ccccc1)N1CCC[C@@]2(CCN(Cc3cc(C(F)(F)F)cc(C(F)(F)F)c3)C2)C1	-	-	-	0[12.7 µM]	-	-
S=C1NC=NC2N=CNC12 (stereo not drawn)	-	-	-	22.4µM	-	-
COc1ccc(NC(=O)CSc2ccccn2)cc1OC	0	0	0	0	0	0
COc1ccc2[nH]c(=O)c(CNc3cc(C)ccc3C)cc2c1	50µM	0	0	?	?	0
